From PubChem BioAssay (NCI)
This is part of a sample that, as a whole, favours compounds with a hit. Of some 79,000 tested, about 15% had one in any assay. No stated cut-off is given here; in the data, active means growth inhibition above about 70%; inactive means the rest.

Key:
[1] = NCI Yeast Anticancer Drug Screen. Data for the rad50 strain (AID 155);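 further: 0% = growth of vehicle-only cultures of the same strain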; conditions: S. cerevisiae rad50 strain growth inhibition; at 50.0 µM; active compounds read high
Procedure, shortened: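 Cells are treated with compound, grown, and their growth is then scored against vehicle-only cultures of the same repair-deficient yeast strain.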

[2] = NCI Yeast Anticancer Drug Screen. Data for the mec2-1 strain (AID 157); conditions: S. cerevisiae mec2-1 strain, at 50.0 µM, active compounds read high
Procedure, shortened: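 Yeast mec2-1 mutant treated with compound. Readout: growth inhibition vs vehicle controls.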

[3] = NCI Yeast Anticancer Drug Screen. Data for the sgs1 mgt1 strain (AID 161);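 further: 0% = growth of cultures given vehicle only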; conditions: S. cerevisiae sgs1 mgt1 strain, at 50.0 µM, active compounds read high
Procedure, shortened: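 Read-out: growth inhibition vs vehicle controls. Cells: mutant yeast strain deficient in DNA damage repair.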

[4] = NCI Yeast Anticancer Drug Screen. Data for the bub3 strain (AID 167); conditions: S. cerevisiae bub3 mutant strain, at 50.0 µM, active compounds read high
Procedure, shortened: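 Part of a panel of yeast mutants defective in DNA damage repair or cell cycle regulation. Each strain is grown with compound, and inhibition is calculated relative to solvent-treated cultures.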

[5] = NCI Yeast Anticancer Drug Screen. Data for the mlh1 rad18 strain (AID 175); conditions: S. cerevisiae mlh1 rad18 strain growth inhibition; at 50.0 µM; active compounds read high
Procedure, shortened: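 Yeast w/ defined DNA-repair lesions; compound exposure; growth vs vehicle controls → % inhibition.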

[6] = NCI Yeast Anticancer Drug Screen. Data for the cln2 rad14 strain (AID 165);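 further: 0% = growth equal to vehicle treated cultures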; conditions: S. cerevisiae cln2 rad14 strain, at 50.0 µM, active compounds read high
Procedure, shortened: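 cln2 rad14 yeast strain; compound exposure; growth inhibition read vs vehicle controls.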

Measured: growth inhibition

CCCCCCCCC(Br)C(Br)CCCCCCCC(=O)N(CCCC)CCCC (stereo not given)
inactive: [1] 36.9% | [2] 10.6% | [3] 2.05% | [4] 13.8% | [5] 8.3%

CC1=CCCC(C)(C)C1/C=C/C(C)=N/NC(=O)Nc1ccccc1 (stereo not given)
inactive: [1] 32.2% | [2] -6.2% | [3] 0.25% | [4] 8.85% | [5] 16.4%

CCCCS(=O)(=O)C[N+](C)(CC)CC
inactive: [1] 34.1% | [2] -0.7% | [3] -5.45% | [4] -4.65% | [5] 3.45%

COc1cc(/C=C/C=C(C(=O)O)C(=O)O)cc(OC)c1OC
inactive: [1] -5% | [2] -1.2% | [3] -14.7% | [4] -6.2% | [5] -4.45%

CC(=O)OC(C)C1(C)CCC2CCCC(C)(C)C2C1 (stereo not given)
inactive: [1] -6.4% | [2] -5.15% | [3] -11.9% | [4] 9.45% | [5] -13.7%

CC1SC2(C(=O)N(CN3CCCCC3)c3ccccc32)N(c2ccccc2)C1=O (stereo not given)
inactive: [1] 15.4% | [2] -0.45% | [3] -30.9% | [4] 3.9% | [5] -0.1%

C=CCCCCCCCCC(=O)OC1CCCCC1
inactive: [1] -9.25% | [2] 0.2% | [3] 11.1% | [6] -23.1% | [5] 6.15%

CCCC(=O)c1ccc2c(ccc(=O)n2C)c1
inactive: [1] 12.2% | [2] -8.75% | [3] -5.2% | [4] 28.8% | [5] 15.9%

CCSc1sc(=Nc2ccc(N=c3sc(C)c(SC)s3)cc2)sc1-c1ccc(C)cc1
inactive: [1] -33.6% | [2] -0.75% | [3] -11.2% | [4] 2.25% | [5] -5.2%

C/C=C(/C)C(=O)O[C@H]1CC[N+]2([O-])CC=C(COC(=O)[C@@](O)([C@H](C)OC)C(C)(C)O)[C@H]12 (stereo not given in full)
inactive: [1] -13.1% | [2] -5.1% | [3] -3.45% | [4] 6.75% | [5] 12.5%

CC(C)(C)C1=CC(=C(c2ccc(-c3c4nc(c(-c5ccc(C(=C6C=C(C(C)(C)C)C(=O)C(C(C)(C)C)=C6)c6cc(C(C)(C)C)c(O)c(C(C)(C)C)c6)cc5)c5ccc([nH]5)c(-c5ccc(C(=C6C=C(C(C)(C)C)C(=O)C(C(C)(C)C)=C6)c6cc(C(C)(C)C)c(O)c(C(C)(C)C)c6)cc5)c5nc(c(-c6ccc(C(=C7C=C(C(C)(C)C)C(=O)C(C(C)(C)C)=C7)c7cc(C(C)(C)C)c(O)c(C(C)(C)C)c7)cc6)c6ccc3[nH]6)C=C5)C=C4)cc2)c2cc(C(C)(C)C)c(O)c(C(C)(C)C)c2)C=C(C(C)(C)C)C1=O
inactive: [1] 4.7% | [2] 2.6% | [3] -1.75% | [4] -3.9% | [5] 14.4%

Nc1ccc(I)cc1
inactive: [1] -10.8% | [2] -4.05% | [3] -34.6% | [4] -23.2% | [5] -22.1%

COC(=O)C(C(=O)C(=O)Nc1cccc(OC)c1)c1cnc2ccccc2n1 (stereo not given)
inactive: [1] -16.4% | [2] -8.85% | [3] -9.45% | [4] 6.9% | [5] -10.5%

CC1OCOC1C1OCOCC1OC(=O)c1ccccc1 (stereo not given)
inactive: [1] -5.6% | [2] -5.5% | [3] -15.2% | [4] 25.2% | [5] -5%

CN(C)Cc1cc(C(=O)O)ccc1O
inactive: [1] 10.1% | [2] 13.1% | [3] 9.45% | [4] 2.85% | [5] -0.75%

Cc1cc(N(CCC#N)CCC#N)ccc1/C=C1N=C(/C=C/c2ccccc2)OC(=O)N\1
inactive: [1] 14.7% | [2] -5% | [3] 4.7% | [4] 1.15% | [5] -13.7%

c1ccc(N=C(N2CCCC2)N(CCN2CCCC2)c2ccccc2)cc1
inactive: [1] -39.4% | [2] -58.1% | [3] -36.4% | [4] -14.2% | [5] -28.2%

CC(=O)Oc1ccc(C2CC(=O)N(CCN(C)C)C2=O)cc1 (stereo not given)
inactive: [1] 0.2% | [2] 30.2% | [3] -0.5% | [4] 14.2% | [5] -2.1%

CCO[C@H]1OC(=O)[C@@H]2C(c3ccc(F)cc3)=NO[C@H]12
inactive: [1] -27.1% | [2] -44.4% | [3] 0.35% | [4] 8.95% | [5] -9.3%

CC(C)(CO)NCC(O)CS(=O)(=O)O (stereo not given)
inactive: [1] -30.8% | [2] -16.6% | [3] -9% | [4] 4.25% | [5] 0.4%

COc1ccc(NC(=S)Nc2ccccc2)cc1
inactive: [1] 4.8% | [2] -36.8% | [3] -22.6% | [6] -46.9% | [5] -8.4%

Cc1cc(Sc2ccc(Cl)cc2)nc(Sc2ccc(Cl)cc2)c1C#N
inactive: [1] 7.6% | [2] -30.5% | [3] -27.9% | [4] -10.7% | [5] -26.9%

CC1(C)OC(C(O)CO)C(C2COC(=S)O2)O1 (stereo not given)
inactive: [1] 1.45% | [2] 15.9% | [3] 8.45% | [4] 12.6% | [5] -1.8%
